{"source": "PubChem BioAssay AID1259422", "about": "(The Scripps Research Institute Molecular Screening Center, 2018)", "note": "Screen size: about 640,000 compounds; about 9,300 (1.5%) were called active. Cut-off read from the data, not from the text of the source: active = inhibition above about 32%; inactive = the rest. This excerpt belongs to a sample that is enriched for actives.", "data": [{"test": "TEAD-YAP interaction inhibition, primary screen, TEAD-YAP interaction inhibitor project, luminescence, HEK-TIYL cells (AID 1259422);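 note: 0% = median of test compound wells and 100% = reference inhibitor wells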", "conditions": "TEAD-Gal4/YAP UAS-luciferase luminescence, at 9.12 µM, hits give high values", "values": [{"compound": "CC1=CN2C(=O)NC(C(F)(F)F)(C(F)(F)F)N=C2S1", "inhibition": "-16.6% (inactive)"}, {"compound": "O=C(Cn1cnc2ccccc2c1=O)NCc1ccccc1", "inhibition": "2.51% (inactive)"}, {"compound": "COc1ccc(-c2nc(NCCO)c3ncn(-c4ccsc4)c3n2)cn1", "inhibition": "41.7% (active)"}, {"compound": "O=C(COc1ccc(Cl)cc1)Nc1ncc(Cc2ccc(F)cc2)s1", "inhibition": "5.3% (inactive)"}, {"compound": "CN1CCN(c2ncnc3c2cnn3-c2ccc(Cl)c(Cl)c2)CC1", "inhibition": "32.8% (active)"}, {"compound": "O=C1c2ccccc2C(=O)N1c1cccc(Br)c1", "inhibition": "-1.81% (inactive)"}, {"compound": "Cn1c2ccccc2n2cc(-c3ccc([N+](=O)[O-])cc3)nc12", "inhibition": "-27.1% (inactive)"}, {"compound": "O=C(/C=C/c1ccc(F)cc1)NCCCCNC(=O)/C=C/c1ccc(F)cc1", "inhibition": "-6.73% (inactive)"}, {"compound": "CN(C(=S)Nc1ccc(Cl)cc1)c1c(N)n(Cc2ccccc2)c(=O)[nH]c1=O", "inhibition": "-0.81% (inactive)"}, {"compound": "CC1CCCN(C(=O)Cn2c(=O)oc3ccccc32)C1", "note": "(stereo not drawn)", "inhibition": "7.96% (inactive)"}, {"compound": "Cc1cc(Cl)ccc1NC(=O)COc1ccc([N+](=O)[O-])cc1", "inhibition": "-9.13% (inactive)"}, {"compound": "CCOC(=O)C1=CN(Cc2ccc(Cl)cc2)C=C(C(=O)OCC)C1c1cccc(OCc2ccccc2)c1", "inhibition": "5.47% (inactive)"}, {"compound": "Oc1c(C(Nc2ccccn2)c2cccnc2)ccc2cccnc12", "note": "(stereo not drawn)", "inhibition": "14.9% (inactive)"}, {"compound": "Cc1ccc(S(=O)(=O)Oc2ccc(Br)cc2C=O)cc1", "inhibition": "31.9% (active)"}, {"compound": "CCOC(=O)c1sc2nc(C)nc(N3CCCCC3)c2c1C", "inhibition": "-2.79% (inactive)"}, {"compound": "COc1ccc(/C=C2\\Oc3cc(OC(=O)C4CC4)cc(C)c3C2=O)c(OC)c1OC", "inhibition": "-17.3% (inactive)"}, {"compound": "COc1ccc(Cn2nnc(C(=O)Nc3cccc(Cl)c3)c2N)cc1", "inhibition": "-9.56% (inactive)"}, {"compound": "Cc1c(CN2CCCC(CNC(=O)c3ccc4c(c3)OCO4)C2)[nH]c2ccccc12", "note": "(stereo not drawn)", "inhibition": "13.5% (inactive)"}, {"compound": "Cc1ccc(C2SCC(=O)N2c2ccccc2)cc1", "note": "(stereo not drawn)", "inhibition": "-20.1% (inactive)"}, {"compound": "COc1ccc(Cc2nc3sc4c(c3c(=O)n2N)CCCC4)cc1OC", "inhibition": "29.2% (inactive)"}, {"compound": "COc1ccc(CCNC(=O)c2cc(-c3ccccc3OC)n[nH]2)cc1OC", "inhibition": "2.42% (inactive)"}, {"compound": "COc1cccc(/C=N/NC(=O)c2cccc(NC(=O)c3ccc(F)cc3)c2)c1O", "inhibition": "28.7% (inactive)"}, {"compound": "COc1ccc(C(=O)O)cc1NC(=S)NC(=O)c1ccccc1", "inhibition": "-6.39% (inactive)"}, {"compound": "CC(C)(C)NCC(O)COc1c(Br)ccc2c1sc1nc3n(c(=O)c12)CCCCC3", "note": "(stereo not drawn)", "inhibition": "-32.7% (inactive)"}, {"compound": "CC(C)Cn1c(-c2ccccc2)c[nH]c1=S", "inhibition": "4.66% (inactive)"}, {"compound": "COc1cc(Nc2nc(-c3ccc(C(=O)NC4CC4)cc3)nc3c2ncn3-c2ccsc2)cc(OC)c1OC", "inhibition": "22.8% (inactive)"}, {"compound": "COc1ccc(-c2nc3sc(-c4ccc(OC)cc4)nc3s2)cc1", "inhibition": "-1.58% (inactive)"}, {"compound": "COCCNC(=O)c1cc2nc(-c3cccs3)cc(C(F)(F)F)n2n1", "inhibition": "8.1% (inactive)"}, {"compound": "COc1cc(C(=O)Nc2ccc(C(C)=O)cc2)c2ccccc2n1", "inhibition": "47.1% (active)"}, {"compound": "O=C(N/N=C/c1ccccc1Cl)C(=O)N/N=C/c1ccccc1Cl", "inhibition": "9.07% (inactive)"}, {"compound": "CCCCNC(=O)NNC(=O)CSc1nc2ccccc2s1", "inhibition": "9.84% (inactive)"}, {"compound": "c1cc(-c2ocnc2-c2ncco2)cc(Nc2ccc(N3CCOCC3)cc2)n1", "inhibition": "38.6% (active)"}, {"compound": "CCOc1ccc(C(=O)O/N=C(\\N)c2ccc(OC)cc2)cc1OCC", "inhibition": "-6.66% (inactive)"}, {"compound": "COc1cc(OC)cc(C(=O)Nc2cc(C(=O)Nc3ccc(OC)c(OC)c3)ccc2N2CC3CC(C2)c2cccc(=O)n2C3)c1", "note": "(stereo not drawn)", "inhibition": "-0.12% (inactive)"}, {"compound": "CS(=O)(=O)c1ncc(Cl)c(C(=O)Nc2nc3ccc(F)cc3s2)n1", "inhibition": "-10.7% (inactive)"}, {"compound": "O=C(Nc1cccc(NC(=O)c2cccc(Cl)c2Cl)c1)c1ccco1", "inhibition": "-0.83% (inactive)"}, {"compound": "CC1=C(C(=O)OCc2ccccc2)C(c2cccc([N+](=O)[O-])c2)C2=C(CC(c3cccs3)CC2=O)N1", "note": "(stereo not drawn)", "inhibition": "58.1% (active)"}, {"compound": "COc1ccc(Nc2ncnc3ccc(Br)cc23)cc1", "inhibition": "33.4% (active)"}, {"compound": "CCCCCCCc1ccc(C(=O)Oc2ccc(Br)cc2)cc1", "inhibition": "8.27% (inactive)"}, {"compound": "COc1ccc2cc(Br)ccc2c1CC(=O)N(C)C1CCN(C)CC1", "inhibition": "-3.7% (inactive)"}, {"compound": "O=C(CNC1CCCC1)NCc1ccc2c(c1)OCO2", "inhibition": "-2.55% (inactive)"}, {"compound": "c1ccc(-c2noc(-c3cccs3)n2)nc1", "inhibition": "33.7% (active)"}, {"compound": "c1ccc2c(c1)OCC(c1nc3ccc(-c4ccncc4)cc3[nH]1)O2", "note": "(stereo not drawn)", "inhibition": "-24.1% (inactive)"}, {"compound": "Cc1ncccc1-c1ncn(-c2ccc(Nc3nccc(-c4cc(F)cc(N5CCOCC5)c4)n3)cc2)n1", "inhibition": "-3.6% (inactive)"}, {"compound": "O=C(Nc1cccc(N2CCC(NCCc3ccco3)CC2)c1)c1ccncc1", "inhibition": "-5.63% (inactive)"}, {"compound": "N#CC1=C(N)Oc2ccc3ccccc3c2C1c1ccc(F)cc1", "note": "(stereo not drawn)", "inhibition": "-0.56% (inactive)"}, {"compound": "CC(C)(C)c1nc2ccccc2c2nn(CC(=O)N3CCNC(=O)C3(C)C)c(=O)n12", "inhibition": "-10.6% (inactive)"}, {"compound": "CC1CCN(c2cc(NCC(=O)O)c3c4c(onc24)-c2ccccc2C3=O)CC1", "inhibition": "64% (active)"}, {"compound": "Cc1nc(N2CCC(NCC(F)(F)F)CC2)nc2cc3c(cc12)CCC3", "inhibition": "-15.4% (inactive)"}, {"compound": "CCOc1ccccc1-n1c(=S)sc2c(=O)n(-c3ccccc3C)c(SCC#N)nc21", "inhibition": "-7.3% (inactive)"}, {"compound": "CCC(C)NC(=O)c1ccc(N2CCC3(CC2)OCCO3)c([N+](=O)[O-])c1", "note": "(stereo not drawn)", "inhibition": "-13.8% (inactive)"}, {"compound": "NC(=O)c1c(NC(=O)c2cc(=O)c3ccccc3o2)sc2c1CCCCC2", "inhibition": "32.9% (active)"}, {"compound": "O=S(=O)(/C=C/c1ccccc1)N1CCN(CC(O)COCc2ccccc2)CC1", "note": "(stereo not drawn)", "inhibition": "1.15% (inactive)"}, {"compound": "O=C(CSc1nc2ccccc2s1)NNC(=O)C1CCCO1", "note": "(stereo not drawn)", "inhibition": "1.6% (inactive)"}, {"compound": "Cc1nc2ccccn2c1C(=O)NCc1nc(-c2ccccc2)no1", "inhibition": "36.5% (active)"}, {"compound": "COc1ccc(-c2cc(C(=O)N3CCCCC3)no2)cc1", "inhibition": "6.05% (inactive)"}, {"compound": "COC(=O)CCC(=O)N1CCC(Oc2ccc(C(=O)NCCc3ccccc3)cc2)CC1", "inhibition": "5.68% (inactive)"}, {"compound": "CCOc1ccc(-c2cc(C(=O)N/N=C\\c3ccccc3O)[nH]n2)cc1OC", "inhibition": "1.39% (inactive)"}, {"compound": "CN(C)CCNc1ccnc2c(-c3ccc(F)c(Cl)c3)cnn12", "inhibition": "-31.8% (inactive)"}, {"compound": "COc1cccc(-c2cnc3ccc(NCc4ccco4)nn23)c1", "inhibition": "8.66% (inactive)"}, {"compound": "Cc1cccc(NC(=O)CC2SC(N)=NC2=O)c1C", "note": "(stereo not drawn)", "inhibition": "3.13% (inactive)"}, {"compound": "O=c1c(-c2ccccc2)[n+]([O-])c2ccccc2n1OCc1ccccc1Cl", "inhibition": "-9.42% (inactive)"}, {"compound": "COC(=O)CSc1nnc2c3ccccc3n(CCc3ccccc3)c2n1", "inhibition": "-5.74% (inactive)"}, {"compound": "CCN(CC)c1ccc(NC(=O)c2ccccc2O)cc1", "inhibition": "-31.2% (inactive)"}, {"compound": "COc1ccc(-c2cnnc(N(C)CCC3CCOCC3)n2)cc1", "inhibition": "-22.1% (inactive)"}, {"compound": "Cc1cc(C)cc(N2C(=O)N(c3cccc(Cl)c3)C3CS(=O)(=O)CC32)c1", "note": "(stereo not drawn)", "inhibition": "-20.4% (inactive)"}, {"compound": "Cc1nccn1CC(O)COc1ccc(Br)cc1", "note": "(stereo not drawn)", "inhibition": "5.95% (inactive)"}, {"compound": "CCCCc1ccc(-c2nc(C=Nc3cc([N+](=O)[O-])ccc3C)c(O)o2)cc1", "inhibition": "-9.75% (inactive)"}, {"compound": "CCOc1ccc(S(=O)(=O)Nc2ccc(Cl)cc2C)cc1", "inhibition": "53% (active)"}, {"compound": "O=C(c1cc(COc2ccc(F)cc2Cl)on1)N1C[C@@H]2CCC[C@H]1C2", "inhibition": "-37.5% (inactive)"}, {"compound": "Cn1ncc(Cl)c1-c1nc2ccccc2[nH]1", "inhibition": "-8.92% (inactive)"}, {"compound": "O=C(O)c1cc(N=Cc2cc(Br)cc(Cl)c2O)ccc1O", "inhibition": "-2.5% (inactive)"}, {"compound": "COc1ccc(-n2cc(-c3ccccc3)c3c(NCCc4ccc(S(N)(=O)=O)cc4)ncnc32)cc1", "inhibition": "9.44% (inactive)"}, {"compound": "COc1ccc2nc3oc(C(=O)NC4CC4)cc3cc2c1", "inhibition": "-62.4% (inactive)"}, {"compound": "Cc1ccccc1OCC(=O)Nc1ncc(Cc2cccc(Cl)c2)s1", "inhibition": "50.4% (active)"}, {"compound": "CCOC(=O)N1CCc2c(sc(NC(=O)CCSc3ccccc3)c2C#N)C1", "inhibition": "44.1% (active)"}, {"compound": "COC(=O)c1ccc2c(c1)C(=O)/C(=C\\c1ccccc1O)O2", "inhibition": "-31.1% (inactive)"}, {"compound": "O=[N+]([O-])C1CS(=O)(=O)C=C1N(Cc1ccccc1)c1ccccc1", "note": "(stereo not drawn)", "inhibition": "39.5% (active)"}, {"compound": "CCC(C)NC(=O)c1ccc(S(=O)(=O)c2ccc(OC)cc2)c([N+](=O)[O-])c1", "note": "(stereo not drawn)", "inhibition": "32.4% (active)"}, {"compound": "COc1ccc(C2=CC(c3ccc(OC)c(OC)c3)n3ncnc3N2)cc1OC", "note": "(stereo not drawn)", "inhibition": "3.8% (inactive)"}, {"compound": "CCOc1ccc(Cl)cc1S(N)(=O)=O", "inhibition": "-4.54% (inactive)"}, {"compound": "CCOc1cccc2sc(N3CCOCC3)nc12", "inhibition": "-1.73% (inactive)"}, {"compound": "Fc1ccc(Nc2nc(NCc3ccccc3)c3ccccc3n2)cc1", "inhibition": "42% (active)"}, {"compound": "CCCCNC(=O)C(=O)NCC1COc2ccccc2O1", "note": "(stereo not drawn)", "inhibition": "-0.58% (inactive)"}, {"compound": "CC(NC(=O)COC(=O)c1cccc(NS(C)(=O)=O)c1)C12CC3CC(CC(C3)C1)C2", "note": "(stereo not drawn)", "inhibition": "-4.62% (inactive)"}, {"compound": "CCOC(=O)C1=C(NC(=S)NC(=O)c2ccccc2)c2ccccc2CC1(CC)CC", "inhibition": "51.5% (active)"}, {"compound": "COc1ccc2c(c1)CC(C(=O)Nc1ccc(-c3cn[nH]c3)cc1OCc1ccccc1)CO2", "note": "(stereo not drawn)", "inhibition": "-15.1% (inactive)"}, {"compound": "COc1ccc2nc(NC(=O)CSc3nnnn3-c3ccccc3)sc2c1", "inhibition": "8.33% (inactive)"}, {"compound": "O=C(Cc1cccc(Cl)c1)NCc1ccccc1", "inhibition": "-42.3% (inactive)"}, {"compound": "Cc1cc(C)nc(NC(N)=NCCC(C)C)n1", "inhibition": "6.21% (inactive)"}, {"compound": "COc1ccccc1NS(=O)(=O)c1ccc(Cl)c(C(=O)Nc2ccccc2C)c1", "inhibition": "0.37% (inactive)"}, {"compound": "Cc1nn(CC(=O)NCc2ccccn2)c(=O)c2ccccc12", "inhibition": "-1.32% (inactive)"}, {"compound": "O=C(c1cc(Cl)ccc1Cl)N1CCN(c2ccc(F)cc2)CC1", "inhibition": "10.3% (inactive)"}]}]}
